# Only some compounds are listed: those with a hit (about 4.6% of all), similar ones and a draw of the others.
# NFkB transloc inh – blocks IL-1B driven NFkB nuclear translocation in HUVEC cells | AID 796 | hit rate 0.43% among 94,000 | inhibition, % at 2 µM | HUVEC IL-1B NFkB p65 nuclear translocation imaging;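 active = inhibition above about 30% together with a positive call from visual inspection of the well image, limit read from the data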;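 also: nuclear over cytoplasmic p65 intensity ratio measured by imaging; 0% = IL-1B stimulated DMSO wells and 100% = unstimulated DMSO wells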
# sEH inhibitor – soluble epoxide hydrolase (human) inhibition. inhibition, % at 2 µM. hit rate 0.34% among 91,000. recombinant human sEH enzymatic activity assay. AID 707; in the data active = inhibition above about 80%
# Target sequence (P34913 whole entry, looked up): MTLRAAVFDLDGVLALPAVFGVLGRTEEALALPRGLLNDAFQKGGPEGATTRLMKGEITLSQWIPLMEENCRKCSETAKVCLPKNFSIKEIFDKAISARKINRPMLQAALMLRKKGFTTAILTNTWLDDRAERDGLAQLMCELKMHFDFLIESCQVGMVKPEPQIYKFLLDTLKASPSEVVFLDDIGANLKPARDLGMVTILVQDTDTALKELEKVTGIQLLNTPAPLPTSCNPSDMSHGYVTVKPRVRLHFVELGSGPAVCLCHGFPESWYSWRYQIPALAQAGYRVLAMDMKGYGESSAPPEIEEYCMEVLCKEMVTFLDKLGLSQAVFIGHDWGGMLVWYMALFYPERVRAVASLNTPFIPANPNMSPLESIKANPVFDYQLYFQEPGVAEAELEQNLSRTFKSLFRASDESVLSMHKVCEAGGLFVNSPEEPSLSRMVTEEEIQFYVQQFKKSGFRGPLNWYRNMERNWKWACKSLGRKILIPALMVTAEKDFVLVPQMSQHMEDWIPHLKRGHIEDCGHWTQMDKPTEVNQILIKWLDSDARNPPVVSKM
# Cav32 inh – inhibitors of human Cav3.2 T-type calcium channel. Cav3.2-expressing cells, Fluo-4 calcium fluorescence FDSS; stronger effect = lower value. B-score at 10 µM. hit rate 4% among 100,000. AID 449739;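 active = single-dose well whose peak fluorescence ratio is a statistical outlier from its plate by either plate-standardised score or position-corrected B-score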
# IL1B cytotox – HUVEC cytotoxicity counter-screen, IL-1B stimulated. HUVEC cell count loss, Hoechst imaging. cell count reduction, % at 2 µM. hit rate 0.41% among 94,000. AID 845;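 active = cell count reduction more than 3 SD above the screen-wide mean, cut at about 70% in these data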;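 also: normalized per plate to untreated control cells as the no-loss baseline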
# NFkB transloc pot – enhances IL-1B driven NFkB nuclear translocation; HUVEC IL-1B NFkB p65 nuclear translocation imaging; activation, % at 2 µM; hit rate 0.3% among 94,000;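 active = activation above 40%, about the mean plus 3 SD, also judged a hit on visual image review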;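 also: percent activation is computed from the nuclear over cytoplasmic p65 intensity ratio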
# sEH activator – soluble epoxide hydrolase (human) activation. P34913. purified human sEH enzymatic activity, activator screen. activation, % at 2 µM. hit rate 0.04% among 91,000. AID 717; in the data active = activation above about 37%
# * = called active by the depositor; nt = no result shown.
SMILES,NFkB transloc inh,sEH inhibitor,Cav32 inh,IL1B cytotox,NFkB transloc pot,sEH activator
COc1ccc(/C=N/NC(=O)c2csc(-n3nc(C)cc3C(F)(F)F)n2)cc1,11,0,0.046,6,-11,-2
O=c1[nH]n(-c2ccccn2)c(=O)c2ccccc12,6,9,1.8,-4,-6,-10
CCCc1cc(-c2n[nH]c(=S)n2C(C)c2ccccc2)cs1 (centres undefined),8,-10,-4.6*,6,-8,12
CN1CCc2c(n(CC(O)CN3C(=O)c4ccccc4S3(=O)=O)c3ccccc23)C1=O (centres undefined),nt,nt,-1.8,nt,nt,nt
O=C(Nc1ccccc1-c1nnc(SCc2ccccc2)o1)c1ccccc1,2,-6,-5.8*,-1,-3,9
COc1cc(NC(=O)C2CCCN2C(=O)C2CCC(C)CC2)cc(OC)c1OC (centres undefined),2,-2,1.1,-2,-2,2
Cc1cccc(C(=O)N2CCN(c3ccc(C(F)(F)F)cn3)CC2)c1C,-12,-12,-4.7*,6,12,11
COc1ccc(OC)c(/C(O)=C/C(=O)C(=O)Nc2cc(C)ccc2OC)c1,-6,-18,-5.6*,-10,6,13
O=C(CSc1nnc(Cc2cccs2)n1C1CCCCC1)N1CCCc2ccccc21,4,1,-7.2*,-2,-4,1
CCN(Cc1ccccc1)C(c1ccccn1)c1nnnn1C1CCCCC1 (centres undefined),-4,7,-4*,-4,5,-4
Cc1c(C)n(CC(O)CN2C(=O)c3ccccc3S2(=O)=O)c2ccccc12 (centres undefined),-4,7,-6.8*,-10,4,-6
COc1ccc(/C=N/NC(=O)c2ccc(COc3ccccc3Cl)o2)cc1,-4,84*,nt,-51,4,-84
CCC12CN3CC(CC)(CN(C1)C3c1ccc(OC(C)C)cc1)C2=O (centres undefined),-6,-2,-0.55,-4,6,0
Fc1ccc(CSc2nnc(Cc3sc(-c4ccccc4)nc3-c3ccccc3)o2)cc1,nt,5,0.67,nt,nt,-5
CCCn1c(Sc2nc3c(c(=O)[nH]c(=O)n3C)n2CCC)nc2c1c(=O)[nH]c(=O)n2C,-6,0,1.1,-35,6,1
Cc1cccc(C(C)C)c1NC(=O)CSc1nncn1C,-2,4,-0.2,11,2,-2
CCOC(=O)C1=C(C)NC(C)=C(C(=O)OCC)C1c1cc2ccc(C)cc2[nH]c1=O,-5,14,-5.1*,-5,5,-16
CN1C(=O)N(C)C2(c3ccccc3)Nn3c(s/c(=C/c4ccccc4)c3=O)=NC12c1ccccc1 (centres undefined),-15,-24,0.52,-1,15,21
Cn1cccc1Cc1nnc(SCC(=O)N2CCc3ccccc32)n1CCc1ccccc1,nt,nt,-8.7*,nt,nt,nt
COc1cccc(OCC(O)CN2CCC(Cc3ccccc3)CC2)c1 (centres undefined),-29,1,-4.2*,-32,29,-1
Cc1nc(SCC(=O)Nc2ccc(N3CCOCC3)cc2)nc(C)c1C,-12,0,-0.19,0,12,-2
O=C(Nc1ccc(Cl)c(Cl)c1)N1CCSC1c1ccco1 (centres undefined),3,58,-7.7*,34,-3,-58
Cc1ncsc1CCSc1n[nH]c(=O)n1-c1ccccc1,-1,0,0.52,-160,1,1
COc1ccc(-n2c(COc3cccc4ccccc34)nnc2SCC#N)cc1,-18,8,-2.2,-38,18,-3
CC(C)(C)n1nnnc1CN(Cc1ccc(F)cc1)Cc1ccco1,6,25,-4.7*,2,-6,-22
SMILES,NFkB transloc inh,sEH inhibitor,Cav32 inh,IL1B cytotox,NFkB transloc pot,sEH activator
Nc1cc(N)nc(SCC(=O)N2CCc3ccccc32)n1,2,8,-1.3,4,-2,-7
Nc1nnc(SCC(=O)N2CCc3ccccc32)n1-c1ccccc1,-14,-8,0.72,-103,14,2
CC1(C)CC(=O)c2c(nc3ccccc3c2N)C1,-13,11,0.0066,-28,13,-7
Cc1ccc(-n2c(Cc3ccccc3)nnc2SCC(=O)NNC(=O)Cc2ccccc2)cc1,-10,13,-5.7*,-18,-3,-11
COc1ccc(/C=C2\NC(=S)N(CC3CCCO3)C2=O)c(OC)c1C (centres undefined),-14,2,-0.06,-5,14,0
CC1(C)CC(=O)C=C(NCCN2CCN(C(=O)Nc3ccc(Cl)c(Cl)c3)CC2)C1,-9,48,0.69,-4,9,-47
